Data published in PubChem BioAssay (Tox21).
A number with no mark means an inactive call. Records with an inconclusive call do not appear. A call without a number means that no potency is given here. The source made the active and inactive calls. Calls follow the shape of the dose curve; as a rule, active = well fitted curve in the direction sought with a large enough effect in the repeat runs; inconclusive = weak or mixed curves; inactive = no such curve, though single readings can be large; an effect the other way counts as inactive or inconclusive.

Experiments:
[1] = qHTS RealTime-Glo MT Cell Viability Assay in HepG2 cells - 40 hour (AID 1224870); also: nearly all actives have a fitted effect of over 50% in size
Summary of the method: (§1)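 HepG2 cells mixed with RealTime-Glo MT reagents (NanoLuc plus cell-permeant prosubstrate) were seeded at 600 cells/well, incubated 5 h at 37 C/5% CO2, then pinned with compounds in DMSO; nonlytic luminescence tracked viability during 40 h treatment.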

[2] = A CellTox Green Cytotoxicity Assay to monitor cytotoxicity in HEK293 cells - 40 hour (AID 1224871); also: nearly all actives have a fitted effect of over 45% in size; also: potency is read from the fitted curve at half-maximal effect
Summary of the method: (§2)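 Seeding of HEK293 cells together with cytotoxicity dye preceded a 5 h incubation at 37 C/5% CO2. Test compounds in DMSO were then added and fluorescence monitored across 40 h.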

[3] = qHTS RealTime-Glo MT Cell Viability Assay in HEK293 cells - 16 hour (AID 1224872); also: top concentration of the series differs between compounds; nearly all actives have a fitted effect of over 50% in size
Summary of the method: (§3)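 HEK293 cells seeded with NanoLuc/prosubstrate reagent, rested 5 h at 37 C, then dosed and kept at 37 C up to 40 h. Nonlytic real-time luminescence from viable cells read at 0, 8, 16, 24, 32 and 40 h.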

[4] = qHTS RealTime-Glo MT Cell Viability Assay in HepG2 cells - 8 hour (AID 1224873); also: nearly all actives have a fitted effect of over 55% in size
Summary of the method: as §1

[5] = qHTS RealTime-Glo MT Cell Viability Assay in HEK293 cells - 40 hour (AID 1224874); settings: RealTime-Glo luminescence; max response: hits give low values; also: nearly all actives have a fitted effect of over 50% in size
Summary of the method: (§4)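 Tox21 screen in HEK293 using RealTime-Glo MT chemistry, with cells and reagent co-dispensed. Luminescence proportional to viable cell number was captured at intervals during 40 h compound exposure at 37 C.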

[6] = A CellTox Green Cytotoxicity Assay to monitor cytotoxicity in HEK293 cells - 24 hour (AID 1224875); also: nearly all actives have a fitted effect of over 45% in size; also: potency is read from the fitted curve at half-maximal effect
Summary of the method: as §2

[7] = A CellTox Green Cytotoxicity Assay to monitor cytotoxicity in HepG2 cells - 16 hour (AID 1224876); also: nearly all actives have a fitted effect of over 45% in size; also: potency is read from the fitted curve at half-maximal effect
Summary of the method: (§5)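 Nonlytic assay: viable cells exclude the dye, so fluorescence scales with cell death. HepG2 at 600 cells/well, compounds added after 5 h, signal read across 40 h.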

[8] = qHTS RealTime-Glo MT Cell Viability Assay in HepG2 cells - 32 hour (AID 1224877); also: nearly all actives have a fitted effect of over 55% in size
Summary of the method: (§6)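 HepG2 cells (600/well) were dispensed with RealTime-Glo reagents, incubated 5 h at 37 °C, then treated with compounds in DMSO for up to 40 h. Nonlytic NanoLuc luminescence reflecting viable cells was read at each stated time point.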

[9] = A CellTox Green Cytotoxicity Assay to monitor cytotoxicity in HepG2 cells - 24 hour (AID 1224878); also: nearly all actives have a fitted effect of over 45% in size; also: potency is read from the fitted curve at half-maximal effect
Summary of the method: as §5

[10] = A CellTox Green Cytotoxicity Assay to monitor cytotoxicity in HepG2 cells - 40 hour (AID 1224879); also: nearly all actives have a fitted effect of over 40% in size; also: potency is read from the fitted curve at half-maximal effect
Summary of the method: as §5

[11] = qHTS RealTime-Glo MT Cell Viability Assay in HEK293 cells - 0 hour (AID 1224880)
Summary of the method: as §4

[12] = A CellTox Green Cytotoxicity Assay to monitor cytotoxicity in HEK293 cells - 32 hour (AID 1224881); also: nearly all actives have a fitted effect of over 40% in size; also: potency is read from the fitted curve at half-maximal effect
Summary of the method: as §2

[13] = A CellTox Green Cytotoxicity Assay to monitor cytotoxicity in HepG2 cells - 0 hour (AID 1224882); also: nearly all actives have a fitted effect of over 35% in size; also: potency is read from the fitted curve at half-maximal effect
Summary of the method: as §5

[14] = A CellTox Green Cytotoxicity Assay to monitor cytotoxicity in HepG2 cells - 32 hour (AID 1224883); also: nearly all actives have a fitted effect of over 50% in size; also: potency is read from the fitted curve at half-maximal effect
Summary of the method: as §5

[15] = A CellTox Green Cytotoxicity Assay to monitor cytotoxicity in HEK293 cells - 8 hour (AID 1224884); also: nearly all actives have a fitted effect of over 35% in size; also: potency is read from the fitted curve at half-maximal effect
Summary of the method: as §2

[16] = qHTS RealTime-Glo MT Cell Viability Assay in HepG2 cells - 16 hour (AID 1224885); also: nearly all actives have a fitted effect of over 50% in size
Summary of the method: as §6

[17] = qHTS RealTime-Glo MT Cell Viability Assay in HEK293 cells - 24 hour (AID 1224886)
Summary of the method: as §3

[18] = qHTS RealTime-Glo MT Cell Viability Assay in HEK293 cells - 8 hour (AID 1224887)
Summary of the method: as §4

[19] = A CellTox Green Cytotoxicity Assay to monitor cytotoxicity in HEK293 cells - 16 hour (AID 1224888); also: nearly all actives have a fitted effect of over 35% in size; also: potency is read from the fitted curve at half-maximal effect
Summary of the method: as §2

[20] = qHTS RealTime-Glo MT Cell Viability Assay in HepG2 cells - 0 hour (AID 1224889); also: nearly all actives have a fitted effect of over 50% in size
Summary of the method: as §6

SMILES	Potency [1]	Potency [2]	Potency [3]	Potency [4]	max response [5]	Potency [6]	Potency [7]	Potency [8]	Potency [9]	Potency [10]	Potency [11]	Potency [12]	Potency [13]	Potency [14]	Potency [15]	Potency [16]	Potency [17]	Potency [18]	Potency [19]	Potency [20]
COC(=O)CC(C(C)=O)C(=O)OC (stereo not given)	inactive	inactive	inactive	inactive	9.23%	inactive	inactive	inactive	inactive	inactive	inactive	inactive	inactive	inactive	inactive	inactive	inactive	inactive	inactive	inactive
Cc1ccc(N(CCO)CCO)cc1	inactive	inactive	inactive	inactive	0.166%	inactive	inactive	inactive	inactive	inactive	inactive	inactive	inactive	inactive	inactive	inactive	inactive	inactive	inactive	inactive
O=P(O)(O)Oc1ccccc1	inactive	inactive	inactive	inactive	12.9%	inactive	inactive	inactive	inactive	inactive	inactive	inactive	inactive	inactive	inactive	–	inactive	inactive	inactive	inactive
CC[C@H]1OC(=O)[C@H](C)[C@@H](O[C@H]2C[C@@](C)(OC)[C@@H](O)[C@H](C)O2)[C@H](C)[C@@H](O[C@@H]2O[C@H](C)C[C@H](N(C)C)[C@H]2O)[C@](C)(O)C[C@@H](C)C(=O)[C@H](C)[C@@H](O)[C@]1(C)O	inactive	inactive	inactive	inactive	-19.4%	inactive	inactive	inactive	inactive	inactive	inactive	inactive	inactive	inactive	inactive	inactive	inactive	inactive	inactive	inactive
CC(C)Cc1ccc(CC(=O)O)cc1	inactive	15.1 µM (active)	inactive	inactive	4.43%	10.7 µM (active)	19 µM (active)	inactive	19 µM (active)	21.3 µM (active)	inactive	10.7 µM (active)	19 µM (active)	19 µM (active)	9.52 µM (active)	inactive	inactive	inactive	9.52 µM (active)	inactive
CCNc1nc(N)nc(Cl)n1	inactive	inactive	inactive	inactive	9.34%	inactive	inactive	inactive	inactive	inactive	inactive	inactive	inactive	–	inactive	inactive	inactive	inactive	inactive	inactive
CCOC(=O)C(C)O (stereo not given)	inactive	inactive	inactive	inactive	15.3%	inactive	inactive	inactive	inactive	inactive	inactive	inactive	inactive	–	inactive	inactive	inactive	inactive	inactive	inactive
CCCCCCCCCCCCCCCC(=O)OCC	inactive	inactive	inactive	inactive	0.513%	inactive	inactive	inactive	inactive	inactive	inactive	inactive	inactive	–	inactive	inactive	inactive	inactive	inactive	inactive
CC(C)(C(=O)c1cccnc1)c1cccnc1	inactive	inactive	inactive	inactive	6.53%	inactive	inactive	inactive	inactive	inactive	inactive	inactive	inactive	inactive	inactive	inactive	inactive	inactive	inactive	inactive
O=C(O)c1cccc(Oc2ccccc2)c1	inactive	inactive	inactive	inactive	-1.97%	inactive	inactive	inactive	inactive	inactive	inactive	inactive	inactive	inactive	inactive	inactive	inactive	inactive	inactive	inactive
CCC1CCC(CCC(=O)O)C1 (stereo not given)	inactive	inactive	inactive	inactive	-15.6%	inactive	inactive	inactive	inactive	inactive	inactive	inactive	inactive	inactive	inactive	inactive	inactive	inactive	inactive	inactive
CCCCCCCCCCCSCC(=O)O	inactive	inactive	inactive	inactive	2.44%	inactive	inactive	inactive	inactive	inactive	inactive	inactive	inactive	–	inactive	inactive	inactive	inactive	inactive	inactive
